Test results: PubChem BioAssay (Tox21)
Results filed as inconclusive are left out. Active and inactive are the calls of the source. Unless noted, calls follow the shape of the dose curve; as a rule, active = well fitted curve in the direction sought with a large enough effect in the repeat runs; inconclusive = weak or mixed curves; inactive = no such curve, though single readings can be large; an effect the other way counts as inactive or inconclusive.

Columns and labels:
[1] = qHTS assay for small molecule agonists of the p53 signaling pathway (AID 651631; calls by dose curve; also: nearly all actives have a fitted effect of over 15% in size)
Method in brief: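 We treat p53RE-bla HCT-116 cells with compounds for 16 h at 37 °C, add LiveBLAzer B/G FRET substrate for 2 h at room temperature, and measure fluorescence intensity.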

[2] = qHTS assay for small molecules that induce genotoxicity in human embryonic kidney cells expressing luciferase-tagged ATAD5 (AID 651632); also: nearly all actives have a fitted effect of over 15% in size
Method in brief: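 ATAD5-luc HEK293T, 2,000 cells/well; cpd or DMSO pin-transferred; 16 hr, 37C/5% CO2; Amplite 30 min RT; luminescence.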

[3] = qHTS assay for small molecule agonists of the p53 signaling pathway - cell viability (AID 651633; calls by dose curve;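 also: p53RE-bla HCT reporter cells with a stable beta-lactamase p53 reporter; series mostly up to about 83 µM; nearly all actives have a fitted effect of over 30% in size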)
Method in brief: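 Viability counter-read: CellTiter-Glo luminescence (30 min, room temperature) in the same p53RE-bla plates. These plates had been exposed to compounds for 16 h at 37 C.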

[4] = qHTS assay for small molecules that induce genotoxicity in human embryonic kidney cells expressing luciferase-tagged ATAD5 - cell viability (AID 651634; calls by dose curve; also: nearly all actives have a fitted effect of over 25% in size)
Method in brief: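 Fluorescence from CellTiter-Fluor, reporting protease activity within live cells, served as the viability read-out. HEK293T cells carrying luciferase-tagged ATAD5 had been treated with compound for 15.5 hr at 37C.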

[5] = qHTS assay for small molecule disruptors of the mitochondrial membrane potential - cell viability (AID 720634; calls by dose curve;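 also: human HepG2 liver cancer cells; series mostly up to about 83 µM; nearly all actives have a fitted effect of over 20% in size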)
Method in brief: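 Cells: HepG2, 2,000/well, attached overnight. Compound 1 hr, 37 C/5% CO2. +m-MPI dye, +CellTiter-Glo 30 min RT. Readout: luminescence (ATP).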

[6] = qHTS assay to test for compound auto fluorescence at 590 nm (red) in HepG2 cells (AID 720674)
Method in brief: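 We screened compounds on adherent HepG2 cells, incubating them for an hour at 37 C in 5% CO2 before reading emission at 590 nm under 540 nm excitation; values reflect equivalence to Rose Bengal sodium fluorescence.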

[7] = qHTS assay to test for compound auto fluorescence at 535 nm (green) in HepG2 cells (AID 720675)
[8] = qHTS assay to test for compound auto fluorescence at 460 nm (blue) in HEK293 cells (AID 720678)
Method in brief: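 HEK293, 2,000 cells/well, 10% dialyzed FBS; attach 4-5 hr 37C; pin compound or DMSO; o/n 37C/5% CO2; fluorescence 405/460 nm; triamterene-equivalent units.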

[9] = qHTS assay to test for compound auto fluorescence at 590 nm (red) in HEK293 cells (AID 720679)
Method in brief: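 Intensity at 540nm excitation and 590nm emission is reported as Rose Bengal sodium-equivalent autofluorescence. Measurements followed overnight exposure (37C, 5% CO2) of HEK293 cells, 2,000 per well, to 23 nL compound.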

[10] = qHTS assay for small molecule disruptors of the mitochondrial membrane potential (AID 720635)
Method in brief: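 Mitochondrial membrane potential tracked with Mito-MPS dye, red aggregates (ex 540/em 590 nm) against green monomers (ex 490/em 535 nm). Compound treatment 1 hr at 37C, dye 30 min in HepG2.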

Measured: Potency

O=C(O)CC(C(=O)O)S(=O)(=O)O (stereo unspecified)
inactive: [1] | [2] | [3] | [4] | [5] | [6] | [7] | [8] | [9]

C=COC(=O)C(C)(CC)CCC(C)C (stereo unspecified)
inactive: [1] | [2] | [3] | [4] | [5] | [6] | [8] | [9]

CC(C)=CCC/C(C)=C/C#N
inactive: [1] | [2] | [3] | [4] | [5] | [6] | [7] | [8] | [9]

CCCC(C)C(=O)OCC (stereo unspecified)
inactive: [1] | [2] | [3] | [4] | [10] | [6] | [7] | [8] | [9]

CCOC(=O)COc1cc(-n2ncc(C(F)(F)F)c(C)c2=O)c(F)cc1Cl
inactive: [1] | [2] | [3] | [4] | [6] | [7] | [8] | [9]

CCCCOCCOC(=O)CCCCCCCCC(=O)OCCOCCCC
inactive: [1] | [2] | [3] | [4] | [5] | [6] | [8] | [9]

CCCc1nn(C)c2c(=O)[nH]c(-c3cc(S(=O)(=O)N4CCN(C)CC4)ccc3OCC)nc12
inactive: [1] | [2] | [3] | [4] | [5] | [6] | [7] | [8] | [9]

CCN1CCOCC1
inactive: [1] | [2] | [3] | [4] | [10] | [6] | [7] | [8] | [9]

CC(=O)N[C@H]1[C@H]([C@H](O)[C@H](O)CO)OC(C(=O)O)=C[C@@H]1N=C(N)N
inactive: [1] | [2] | [3] | [4] | [5] | [6] | [7] | [8] | [9]

CC(N)C12CC3CC(CC(C3)C1)C2 (stereo unspecified)
inactive: [1] | [2] | [3] | [4] | [5] | [6] | [7] | [8] | [9]

CC/C=C\CCOC(C)OCC (stereo unspecified)
inactive: [1] | [2] | [3] | [4] | [10] | [6] | [7] | [8] | [9]

C=C(C)C(=O)OCCOCCOCCOCCOC(=O)C(=C)C
inactive: [1] | [2] | [3] | [4] | [5] | [6] | [7] | [8] | [9]

CCC(=O)OCc1ccccc1
inactive: [1] | [2] | [3] | [4] | [5] | [6] | [7] | [8] | [9]

C=C[Si](OC(C)=O)(OC(C)=O)OC(C)=O
inactive: [1] | [2] | [3] | [4] | [5] | [6] | [7] | [8] | [9]

CCCn1cc[n+](C)c1C
inactive: [1] | [2] | [3] | [4] | [5] | [6] | [7] | [8] | [9]

CCOC(=O)C1=NOC(c2ccccc2)(c2ccccc2)C1
inactive: [1] | [2] | [3] | [4] | [5] | [6] | [7] | [8] | [9]

CCOC(=O)COC(=O)c1ccccc1C(=O)OCC
inactive: [1] | [2] | [3] | [4] | [6] | [7] | [8] | [9]

CC(=O)c1ccc2ccccc2c1
inactive: [1] | [2] | [3] | [4] | [6] | [7] | [8] | [9]

CC(=O)C1CCCCC1=O (stereo unspecified)
inactive: [1] | [2] | [3] | [4] | [5] | [6] | [7] | [8] | [9]

CCCCS(=O)(=O)N[C@@H](Cc1ccc(OCCCCC2CCNCC2)cc1)C(=O)O
inactive: [1] | [2] | [3] | [5] | [10] | [6] | [7] | [8] | [9]

CCCCCC(=O)OCCc1ccccc1
inactive: [1] | [2] | [3] | [4] | [5] | [6] | [7] | [8] | [9]

CCOC(=O)c1ccccc1
inactive: [1] | [2] | [3] | [4] | [10] | [6] | [8] | [9]

C[C@@H]1C[C@H]2[C@@H]3C[C@H](F)C4=CC(=O)C(Cl)=C[C@]4(C)[C@@]3(F)[C@@H](O)C[C@]2(C)[C@@]1(O)C(=O)CO
inactive: [1] | [2] | [3] | [4] | [5] | [6] | [8] | [9]

CC[C@H]1OC(=O)[C@H](C)[C@@H](O[C@H]2C[C@@](C)(OC)[C@@H](O)[C@H](C)O2)[C@H](C)[C@@H](O[C@@H]2O[C@H](C)C[C@H](N(C)C)[C@H]2O)[C@](C)(OC)C[C@@H](C)C(=O)[C@H](C)[C@@H](O)[C@]1(C)O
inactive: [2] | [3] | [4] | [5] | [10] | [6] | [7] | [8] | [9]

CCC(C)(CCCC(C)C)OC(C)=O (stereo unspecified)
inactive: [1] | [3] | [4] | [5] | [10] | [6] | [8] | [9]

CC(C)NNC(=O)c1ccncc1
inactive: [1] | [3] | [4] | [5] | [10] | [6] | [7] | [8] | [9]
